# ALOX12 inh – Primary qHTS assay for inhibitors of human arachidonate 12S-lipoxygenase (ALOX12): Round 2 | Polyunsaturated fatty acid lipoxygenase ALOX12 (Homo sapiens), P18054 | Potency, µM (top dose mostly 108 µM), for inactives: at the top dose activity change, negative = inhibition, usual class: inhibitors | purified 12hLO, xylenol orange hydroperoxide absorbance | actives 1.1% (n = 580,000); also: % is scaled to controls: 0 for no effect and ±100 for the full control effect
# Target sequence (P18054 whole entry, looked up): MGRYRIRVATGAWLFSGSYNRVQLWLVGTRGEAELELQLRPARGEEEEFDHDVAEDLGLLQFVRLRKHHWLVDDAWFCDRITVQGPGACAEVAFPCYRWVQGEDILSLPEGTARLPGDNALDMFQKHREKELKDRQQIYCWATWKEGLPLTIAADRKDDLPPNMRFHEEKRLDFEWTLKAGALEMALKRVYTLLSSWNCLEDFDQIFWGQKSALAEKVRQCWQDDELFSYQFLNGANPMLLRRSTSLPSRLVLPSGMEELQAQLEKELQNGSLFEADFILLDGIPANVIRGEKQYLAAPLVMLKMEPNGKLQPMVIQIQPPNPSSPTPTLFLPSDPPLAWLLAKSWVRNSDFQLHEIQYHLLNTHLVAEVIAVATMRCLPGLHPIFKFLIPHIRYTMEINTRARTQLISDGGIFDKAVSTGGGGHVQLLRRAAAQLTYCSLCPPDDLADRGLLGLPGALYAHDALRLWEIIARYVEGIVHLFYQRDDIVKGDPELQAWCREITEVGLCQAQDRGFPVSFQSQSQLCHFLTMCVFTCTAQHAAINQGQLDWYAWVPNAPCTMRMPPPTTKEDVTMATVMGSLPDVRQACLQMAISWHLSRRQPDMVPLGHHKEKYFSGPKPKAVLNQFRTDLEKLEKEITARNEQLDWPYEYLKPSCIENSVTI
#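 Purified human 12hLO at 150 nM in 25 mM Hepes, 0.01% Triton X-100, pH 7.0, preincubated 15 min at room temperature with compound. Reaction started with 40 uM arachidonic acid, 30 min at room temperature. Hydroperoxide measured by Fe-xylenol orange, 573/405 nm absorbance ratio.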
# SW480 rereplic – A quantitative high throughput screen for small molecules that induce DNA re-replication in SW480 colon adenocarcinoma cells. SW480 DNA re-replication, Hoechst DNA content imaging, 48 h. Potency, µM (titrated, usually from 46.1 µM), for inactives: top-dose re-replication activation, most hits filed as activators. actives 1.8% (n = 340,000). AID 624297, 2012; also: % of control where 0% means no effect; nearly all actives have a fitted effect of over 55% in size
#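 DNA re-replication was detected as more nuclei of elevated Hoechst intensity after 48 hr exposure to compound (23 nL pinned per well of 250 cells).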
# KB-3-1 cytotox – qHTS assay for MDR1-selective chemotherapeutics: Primary screen using the parental adenocarcinoma cell KB-3-1; actives 1.4% (n = 400,000); AID 1347075, 2019; KB-3-1 viability, CellTiter-Glo ATP luminescence, 72 h; Potency, µM (series often up to 46.1 µM), actives largely listed as cytotoxic; also: % is scaled to controls: 0 for no effect and ±100 for the full control effect; nearly all actives have a fitted effect of over 60% in size
#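 Cells are dispensed, compounds pinned in, plates held at 37 °C for 72 h, then CellTiter-Glo is added and luminescence read after 10 minutes. Cell line: parental KB-3-1 in phenol-red-free DMEM, 10% FBS.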
# KB-V1 cytotox – qHTS assay for MDR1-selective chemotherapeutics: Primary screen using the drug-selected MDR subline cells KB-V1 | actives 3.4% (n = 400,000) | KB-V1 MDR cells viability, CellTiter-Glo, 72 h | Potency, µM (highest dose often 46.1 µM), actives largely listed as cytotoxic; also: % is scaled to controls: 0 for no effect and ±100 for the full control effect; nearly all actives have a fitted effect of over 60% in size
#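 Readout: CellTiter-Glo luminescence, 10 min after addition. Cells: KB-V1 MDR subline, 72 h at 37 degrees C with compound. Analysis: corrected, normalized data fitted to concentration-effect curves.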
# PINK1 expr mod – A Quantitative High throughput Screen to Identify Chemical Modulators of PINK1 Expression. PINK1 immunofluorescence, high-content cytometry, 24 h. Potency, µM (series often up to 76.6 µM), for inactives: top-dose activation (PINK1 increase), most hits filed as activators. actives 0.2% (n = 410,000). AID 624263, 2012; active = well fitted activation curve with a large enough effect; inconclusive = small, poorly fitted or top-dose-only effect; cell line not stated here; also: % of control where 0% means no effect; nearly all actives have a fitted effect of over 65% in size
#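 PINK1 protein level read as immunofluorescence by microplate cytometer in a fixed, stained stable cell line after 24 h exposure to five compound concentrations, with CCCP as control.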
# MCF10A rereplic – A quantitative high throughput screen for small molecules that induce DNA re-replication in MCF 10a normal breast cells | Potency, µM (highest dose often 46.1 µM), for inactives: top-dose activity, positive = re-replication, hits mostly activators | AID 624296, 2012 | MCF 10A DNA re-replication, Hoechst nuclear intensity, 48 h | actives 2.9% (n = 350,000); also: % of control where 0% means no effect; nearly all actives have a fitted effect of over 50% in size
# Active calls of the source: *; i = inactive; ? = inconclusive; . = no result shown; [ ] = another dose, or the depositor's remark. A selection: hits, their analogues and other compounds. The true share with any hit is near 5.8%. Unless noted, calls follow the shape of the dose curve; as a rule, active = well fitted curve in the direction sought with a large enough effect; inconclusive = small, poorly fitted or top-dose-only effect, or another doubt; inactive = no such curve, though single readings can be large; an effect the other way counts as inactive or inconclusive. Potency is read from the fitted curve at half-maximal effect.
SMILES,ALOX12 inh,SW480 rereplic,KB-3-1 cytotox,KB-V1 cytotox,PINK1 expr mod,MCF10A rereplic
Cc1ccc(CNC(=O)CCc2ncc(-c3ccc(Cl)cc3Cl)o2)cc1,-18%,.,.,.,.,.
Cc1cc(N2CCCCCC2)n2nc(Cc3ccc(Cl)cc3)nc2n1,8%,.,.,.,.,.
O=S(=O)(NCc1ccco1)c1ccc(S(=O)(=O)N2CCCCC2)cc1,6%,1%,i,16µM*,8%[38.3 µM],6%
COc1cc(C(=O)Nc2ccc(N(C)C)cc2)cc(OC)c1OC,-36%,10%,i,i,11µM*,-4%
COc1cc(/C=N/O)cc(Br)c1OCC(=O)NCc1ccccc1,6%,10%,i,16µM*,-1%,-39%
CN(Cc1nc2ccccc2c(=O)[nH]1)Cc1nc2ccsc2c(=O)[nH]1,14%,21µM*,i,i,0%,1%
CC(C)Nc1nc(N)c(C(=O)C23CC4CC(CC(C4)C2)C3)s1,?,21%,i,i,4%,23µM*
O=C(c1cccs1)N1CCCC(CN2CCCC2)CC1 (stereo unspecified),106%,.,.,.,.,.
CCOC(=O)C1CCN(Cc2cc(=O)oc3c(C)cc(C)cc23)CC1,-1%,.,.,.,.,.
Cc1ccc(S(=O)(=O)N2CCCCC2)cc1C(=O)N(C)CC(=O)Nc1ccc(Cl)c(C(F)(F)F)c1,i,?,?,?,23%,23µM*
COc1ccc(C(=O)C(C)OC(=O)C23CC4CC(CC(Cl)(C4)C2)C3)c(OC)c1 (stereo unspecified),74%,.,.,.,.,.
CCOC(=O)N1CC=C2C(C#N)=C(N)C(C#N)(C#N)[C@H](c3cccs3)C2C1 (stereo partly specified),28%,4%,i,9.2µM*,11%,13%
O=C(Cn1cnc2ccc(Cl)cc2c1=O)N(Cc1cccs1)c1ccc2c(c1)OCCO2,-19%,.,.,.,.,.
Cc1ccc(NC(=S)N(Cc2ccc(Br)cc2)Cc2ccc(C(=O)O)cc2)cc1C,40µM*,-4%,i,i,0%,13%
CC(C)Oc1ccc(C(=O)NC(=S)Nc2ccc(Cl)c(C(=O)O)c2)cc1,10µM*,-3%,i,i,0%,0%
CC(C)C(=O)NC(Nc1cccc2ccccc12)C(Cl)(Cl)Cl (stereo unspecified),11µM*,.,.,.,.,.
CCCN1CCN(C(=O)CC2CCN(C(=O)c3ccc4nc(-c5ccc(C)cc5)oc4c3)CC2)CC1,-23%,.,.,.,.,.
O=C(NC1CCCc2ccccc21)C1CCN(S(=O)(=O)c2cccc(C(F)(F)F)c2)CC1 (stereo unspecified),-1%,?,i,23µM*,1%,8%
C(=C\c1sc(Nc2ccccc2)n[n+]1-c1ccccc1)/c1ccccc1,50µM*,15%,i,?,5%,?
CCC(C)(C)n1nnnc1CN(Cc1ccc(Cl)cc1)Cc1ccco1,73%,1%,21µM*,23µM*,?,?
CCCCN(C)C(=O)C1CCN(CC(C)c2ccccc2)CC1 (stereo unspecified),1µM*,.,.,.,.,.
COc1ccc(/C=N/Nc2nc(-c3cccc(S(=O)(=O)N4CCCC4)c3)cs2)c(OC)c1,?,14%,18µM*,2.6µM*,10%,?
CCN(Cc1ccccc1)S(=O)(=O)c1ccc(S(=O)(=O)N(Cc2ccccn2)Cc2ccco2)cc1,-20%,-2%,i,i,11µM*,4%
COc1cccc(-c2cc(C(=O)NCC3CCCO3)c3ccccc3n2)c1 (stereo unspecified),-14%,-48%,i,12µM*,3%,14%
C[C@@H](C(=O)N1CCN(c2cccc(Cl)c2)CC1)n1cnc2ccccc2c1=O,3%,.,.,.,.,.
SMILES,ALOX12 inh,SW480 rereplic,KB-3-1 cytotox,KB-V1 cytotox,PINK1 expr mod,MCF10A rereplic
COc1ccc(C2SCCN2C(=S)Nc2cccc(Cl)c2)cc1 (stereo unspecified),-27%,-7%,?,7.3µM*,?,-50%
Cc1ccc(N2C(=O)CSC23C(=O)N(CC(=O)NC2CCCCC2)c2ccccc23)cc1 (stereo unspecified),?,.,i,18µM*,-4%,.
Cc1ccc(C)c(Nc2nc3nonc3nc2N2CCOCC2)c1,12%,0%,i,?,2%,-1%
COc1cccc(C2CCCCN2Cc2nc(CCc3ccccc3)no2)c1 (stereo unspecified),-11%,.,.,.,.,.
CCN(CC)S(=O)(=O)c1ccc(F)c(C(=O)NCC2COc3ccccc3O2)c1 (stereo unspecified),-2%,.,.,.,.,.
O=C(Cn1nc2c(cc1=O)CCCC2)NC1CC1,37%,.,.,.,.,.
COc1ccc(OC)c(S(=O)(=O)N2CCN(c3ccccn3)CC2)c1,-6%[57.4 µM],?,i,i,-1%[38.3 µM],?
COc1ccc(NC(=O)N(Cc2cc3cc(C)ccc3[nH]c2=O)CC2CCCO2)cc1 (stereo unspecified),?,?,i,i,3%,?
CCN(CC)c1ccc2c(Cl)c(Br)c(=O)oc2c1,.,?,?,?,-2%,?

# Source: PubChem BioAssay (National Center for Advancing Translational Sciences (NCATS))
